Screen size: about 310,000 compounds; about 14,000 (4.5%) showed an effect of 50% or more. The effect is printed as a negative number. This is one part of a sample in which strong results are shown more often than they occur.
The molecules below were run against human ether-à-go-go-related gene (hERG) potassium channel (human, UniProt Q12809) (assay: primary screen, population patch clamp on CHO cells stably expressing hERG; higher = less effect of the substance).
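Note: peak tail current of the secondary pulse compared with the same well before compound.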

Sequence of human ether-à-go-go-related gene (hERG) potassium channel (Q12809 whole entry, looked up): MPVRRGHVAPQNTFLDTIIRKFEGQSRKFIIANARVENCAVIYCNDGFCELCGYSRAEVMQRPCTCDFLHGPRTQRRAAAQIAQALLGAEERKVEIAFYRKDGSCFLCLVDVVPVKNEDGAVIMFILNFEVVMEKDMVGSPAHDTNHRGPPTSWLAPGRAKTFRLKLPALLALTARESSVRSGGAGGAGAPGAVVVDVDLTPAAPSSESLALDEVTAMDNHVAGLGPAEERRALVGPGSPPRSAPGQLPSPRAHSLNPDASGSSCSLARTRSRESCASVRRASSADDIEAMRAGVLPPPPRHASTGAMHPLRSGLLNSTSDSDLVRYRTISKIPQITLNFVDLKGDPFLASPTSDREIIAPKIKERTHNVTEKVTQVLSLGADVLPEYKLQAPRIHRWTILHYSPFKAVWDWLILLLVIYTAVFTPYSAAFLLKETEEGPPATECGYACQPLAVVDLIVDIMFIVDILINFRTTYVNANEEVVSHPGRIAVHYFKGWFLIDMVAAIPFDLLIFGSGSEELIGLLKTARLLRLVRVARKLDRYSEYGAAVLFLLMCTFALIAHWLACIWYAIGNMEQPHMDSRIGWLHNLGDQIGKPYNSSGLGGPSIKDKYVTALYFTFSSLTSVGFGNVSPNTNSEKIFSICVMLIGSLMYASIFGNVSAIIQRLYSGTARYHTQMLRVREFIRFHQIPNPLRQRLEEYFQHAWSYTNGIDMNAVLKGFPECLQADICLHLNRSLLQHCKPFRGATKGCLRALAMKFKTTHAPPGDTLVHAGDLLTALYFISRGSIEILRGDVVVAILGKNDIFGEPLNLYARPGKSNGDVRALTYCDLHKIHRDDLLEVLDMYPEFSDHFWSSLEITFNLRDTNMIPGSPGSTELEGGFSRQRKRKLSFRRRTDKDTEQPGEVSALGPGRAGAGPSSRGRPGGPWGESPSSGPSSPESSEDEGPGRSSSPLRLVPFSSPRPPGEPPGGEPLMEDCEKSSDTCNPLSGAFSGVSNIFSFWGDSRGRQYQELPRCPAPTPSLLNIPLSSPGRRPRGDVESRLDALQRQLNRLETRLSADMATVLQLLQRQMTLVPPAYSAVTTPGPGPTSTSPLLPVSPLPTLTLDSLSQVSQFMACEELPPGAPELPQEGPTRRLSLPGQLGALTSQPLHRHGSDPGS

| Structure (SMILES) | hERG current change (%, negative = inhibition) at 10uM |
| --- | --- |
| CC(C)C[C@H](NC(=O)c1nc[nH]c1C(=O)NCc1ccc(CNC(=O)OC(C)(C)C)cc1)C(=O)OC(C)(C)C | 2.06% |
| CCOC(=O)N1CCN(c2nc(-c3ccco3)cc(C(F)(F)F)n2)CC1 | -3.17% |
| C[n+]1ccc(/C=N/Nc2nc(Cl)c(C#N)c(Cl)c2Cl)cc1.[Cl-] | 20.2% |
| Cc1c(CN2CCC(CO)(Cc3cccc(C(F)(F)F)c3)CC2)c2ccccc2n1C | -47.2% |
| COC(=O)C1=NN(c2ccc(OC)cc2)C2C(=O)N(c3ccccc3OC)C(=O)C12 (centres unmarked) | 10.7% |
| O=C(c1ccc(-n2cncn2)c([N+](=O)[O-])c1)N1CCN(S(=O)(=O)c2cccc(F)c2)CC1 | -71.9% |
| Cc1ccccc1-[n+]1c(-c2ccccc2)cc(-c2ccccc2)cc1-c1ccccc1.[O-][Cl+3]([O-])([O-])[O-] | -76.3% |
| O=C(Nc1cccc(C(F)(F)F)c1)NC1CCCCC1 | -3.18% |
| COC(=O)C1=C(C)N(c2ccc(C(=O)OC)cc2)C(=O)C1 | 22.3% |
| Cc1cc(NC(=O)COC(=O)C2CCCN2C(=O)c2cccs2)no1 (centres unmarked) | -4.36% |
| CN1CCSc2ccc(C(=O)NCc3ccccc3)cc21 | -9.52% |
| Cc1ccc(NC(=O)CCCn2nc(C)c3c(C)n(-c4ccccc4)nc3c2=O)cc1C | 24.6% |
| Cn1c(Cn2c(=O)sc3ccccc32)nnc1SCc1cccc(F)c1 | -11.6% |
| Cc1ccc(OCCCC(=O)NCc2ccco2)c(C)c1 | 0.0372% |
| NC(=O)C1CCN(CC(=O)Nc2nccs2)CC1 | 10.9% |
| NC(=O)C1CCN(Cc2ccc(OCc3ccccc3)cc2)CC1.O=C(O)C(=O)O | -29.5% |
| CSc1nsc(SC)c1NC(=O)N1CCCCC1 | 2.74% |
| COc1ccccc1-c1ccc(Nc2cccc(C(F)(F)F)c2)nn1 | 15.4% |
| O=C(COC(=O)C1CC(=O)N(Cc2ccccc2)C1)Nc1ccccc1F (centres unmarked) | 7.39% |
| O=C(C1CCCN(S(=O)(=O)c2cc(Cl)ccc2Cl)C1)N1CCOCC1 (centres unmarked) | -33.2% |
| O=C(CCNC(=O)c1ccc([N+](=O)[O-])cc1)Nc1ccc(N2CCOCC2)cc1N1CCOCC1 | -4.63% |

| Structure (SMILES) | hERG current change (%, negative = inhibition) at 10uM |
| --- | --- |
| CC(C)(C)OC(=O)NCCc1nnc(SCC(=O)Nc2cccc(Cl)c2)o1 | 6.91% |
| O=[N+]([O-])c1ccc(Cl)c(S(=O)(=O)/N=C(/c2ccccc2)N2CCOCC2)c1 | 3.91% |
| Cc1ccccc1OCc1nnc(SCC(=O)O)n1-c1cccc(Cl)c1 | 5.63% |
| COc1ccccc1C1CCN(Cc2c(C)[nH]c3ccccc23)CC1 | -64.4% |
| O=C(N/N=C/c1cccc(Oc2ccc([N+](=O)[O-])cc2[N+](=O)[O-])c1)c1cncc(Br)c1 | -32.1% |
| COc1ccc(C(=O)Nc2ccc(Cl)cc2C(=O)NCCO)cc1 | -53.8% |
| CCn1cc(C(=O)N2CCCC(C(=O)c3ccc4ccccc4c3)C2)cn1 (centres unmarked) | -18.1% |
| Cn1c2c(c(=O)c3ccccc31)CCCC2 | -4.88% |
| Cc1cc(C)n2nc(C(=O)Nc3ccc(S(=O)(=O)N(C)C)cc3)nc2n1 | -2.93% |
| Clc1ccc(Cl)c(OCCCCN2CCNCC2)c1.O=C(O)C(=O)O | -17.4% |
| CCCc1cc(NCC2CCCO2)n2c(nc3ccccc32)c1C#N (centres unmarked) | -66.5% |
| CCOC(=O)C1=C(C)Nc2nc(SCC)[nH]c(=O)c2C1c1ccncc1 (centres unmarked) | -7.65% |
| Cn1cc(CN2CCC(C(=O)N3CCCC3)CC2)c(-c2ccccc2F)n1 | -4.8% |
| O=c1c2ccccc2[nH]c(=S)n1CCCN1CCN(c2ccccc2F)CC1 | -2.57% |
| COc1cc2c(cc1OC)C(c1ccccc1)N(C(=O)c1cccc(S(C)(=O)=O)c1)CC2 (centres unmarked) | -24% |
| CCn1c(SCC(=O)NC2CCS(=O)(=O)C2)nnc1-c1ccccc1 (centres unmarked) | 5.49% |
| COc1ccc(CN2CCN(c3ccccc3OC)CC2)c(OC)c1.O=C(O)C(=O)O | -64.2% |
| COc1ccc(C(C)NC(=S)NCc2ccc(F)cc2)cc1 (centres unmarked) | 0.1% |
| O=C(/C(C=Nc1ccc(Br)cc1)=C(/O)c1ccco1)C(F)(F)F | -52.6% |
| Cc1ccc(-n2cc(CNCC3CC(=O)N(C4CC4)C3)c(-c3cccc(C)c3)n2)cc1 (centres unmarked) | -71.9% |
| C1=C[C@@H]2CCN(Cc3ccccc3)Cc3cccc(c32)C1 | -50.6% |

| Structure (SMILES) | hERG current change (%, negative = inhibition) at 10uM |
| --- | --- |
| CC(=NC1CC1)c1c(-c2ccccc2)[nH]n(-c2nc3ccccc3s2)c1=O | 9.63% |
| CCC(NC(=S)NCc1ccc(F)cc1)c1ccc(C)cc1 (centres unmarked) | 13.7% |
| Nc1ccc2nc3c(c(Cl)c2c1)CCCC3 | -22.7% |
| Cc1ccc(C2N(c3nccs3)C(=O)C3CCCN32)cc1 (centres unmarked) | -4.54% |
| Cc1cccc(N2CCN(C(C)C(=O)N3CCc4ccccc43)CC2)c1C (centres unmarked) | 17% |
| Cc1ccc(NC(=S)NCC2CCN(C(C)c3ccccc3)C2)cc1 (centres unmarked) | -57.5% |
| Cc1nc(N2CCN(S(=O)(=O)c3ccc(F)cc3)CC2)c2c(-c3cccs3)csc2n1 | 11.6% |
| O=C(COC(=O)c1cc(S(=O)(=O)N2CCOCC2)ccc1F)NC1CCCCC1 | -2.25% |
| COc1ccc(C(=O)N/C(=C\c2cn(S(=O)(=O)N(C)C)c3ccccc23)C(=O)N2CCOCC2)cc1 | -47% |
| CC(C)(C)OC(=O)N1CCC(c2c(C(=O)N3CCN(C4CCCCC4)CC3)cnn2-c2ccccc2)CC1 | -54.7% |
| Cc1cccc(N2C(S)=C(C#N)C(=O)NC23CCCCC3)c1 | -7.13% |
| CC(NC(=O)COc1ccccc1Cl)c1ccccc1 (centres unmarked) | 7.82% |
| Fc1ccc(CN2CCN(c3ccc(Cl)cc3)CC2)cc1 | -13.6% |
| COc1ccc(NC(=O)CN2CCCCC2)cc1.O=C(O)C(=O)O | 3.8% |
| Cc1ccc(N(C(=O)c2cc3ccccc3oc2=O)C2C=CS(=O)(=O)C2)cc1 (centres unmarked) | -6.15% |
| N=c1c(C(=O)NC2CCCC2)cc2c(=O)n3ccccc3nc2n1Cc1ccccc1 | -78.6% |
| C=CCC1(CC=C)CCCN1C(=O)C1CCC(=O)N(CCc2ccc(Cl)cc2)C1 (centres unmarked) | -60% |
| COc1ccc(NC(=O)CN2CCN(S(=O)(=O)c3ccc(F)cc3)CC2)cc1Cl | -1.67% |
| COC(=O)c1ccc2c(c1)C(=O)/C(=C/c1ccc(O)cc1)O2 | 18.2% |
| CCOC(=O)C1=C(CN2CCN(C(=O)c3ccco3)CC2)NC(=O)NC1c1ccc(Cl)cc1 (centres unmarked) | -35% |
| CCOc1ccccc1CNn1cnnc1 | 2.62% |

| Structure (SMILES) | hERG current change (%, negative = inhibition) at 10uM |
| --- | --- |
| COc1ccc(NC(=O)CSc2c3c(nc4ccccc24)CCC3)c(OC)c1 | -36.9% |
| O=C(Cn1ncc2c3ccccc3n(Cc3cccc(Cl)c3)c2c1=O)N1CCC2(CC1)OCCO2 | -69% |
| CCN(CC(=O)Nc1ccccc1SC)Cc1nc2ccccc2c(=O)[nH]1 | -23.9% |
| CC(C)[C@H](NC(=O)c1ccco1)C(=O)OCC(=O)NC12CC3CC(CC(C3)C1)C2 | -18.7% |
| CCOC(=O)c1cnc2c(OC)cccc2c1N1CCN(c2ccccc2OC)CC1 | -45.4% |
| O=C(NCCN1CCCCC1)Nc1ccc(F)cc1 | -13.1% |
| O=c1c2ccccc2nc(N2CCCC2)n1-c1ccc(Cl)cc1 | -3.18% |
| COc1ccc2[nH]c3c(=O)n(CCN4CCOCC4)cnc3c2c1 | -2.38% |
| CCOC(=O)C(NCc1ccc2c(c1)OCO2)(NC(=O)CC)C(F)(F)F (centres unmarked) | 14.3% |
| CN1CCN(C(=O)C2=C[C@@H](c3ccc(C(F)(F)F)cc3)C[C@@H](OCc3ccc(CO)cc3)O2)CC1 | -52.6% |
| CCCCC1=NN(C(=O)c2ccncc2)C(O)(C(F)(F)F)C1 (centres unmarked) | 23.1% |
| Cn1c(=O)c2[nH]c(-c3ccccc3O)nc2n(C)c1=O | 23% |
| Nn1cnnc1SCC(=O)N1CCc2ccccc2C1 | -12.8% |
| O=[N+]([O-])c1ccc(N2CCN(Cc3ccc(Br)o3)CC2)cc1 | -65.1% |
| O=c1cc(CN2CCN(S(=O)(=O)c3ccccc3)CC2)nc2ccc(Cl)cn12 | -56% |
| O=C(CCn1c(=O)c2ccccc2n(Cc2ccccc2)c1=O)NCc1ccc2c(c1)OCO2 | -4.33% |
| Cc1ccc(C(=O)/C=C/Nc2ccccn2)cc1 | -1.05% |
| Cc1nc2ccccc2nc1Nc1cccc(Cl)c1 | 9.24% |
| Cc1ccc(NC(=O)C2OCCc3ccccc32)cc1C (centres unmarked) | -3.78% |
| COc1ccc(S(=O)(=O)NCC2CCCN(Cc3cccnc3)C2)cc1 (centres unmarked) | -47.7% |
